Measured values: PubChem BioAssay (NCATS)
Records with an inconclusive call do not appear. A call without a number means that no potency is given here. The source made the active and inactive calls. Calls come from the whole dose curve; as a rule, active = well fitted inhibition curve with a large enough effect; inconclusive = small, poorly fitted or top-dose-only effect; inactive = no such curve, though single readings can be large or run the other way.

Tests used:
[1] = system: Zika virus NS2B-NS3 protease (unlinked complex); experiment: Primary screen GU Rhodamine qHTS for Zika virus inhibitors: Unlinked NS2B-NS3 protease assay (AID 1347159); note: nearly all actives have a fitted effect of over 60% in size; note: potency is the fitted concentration of half-maximal effect
In short: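 Percent inhibition derives from the 15-min fluorescence change (ex 480, em 540 nm), normalized to no-enzyme and no-inhibitor wells. Reactions contained 25 nM NS2B-NS3 complex and 1.5 microM substrate in 10 mM Tris-HCl pH 8.0.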

[2] = system: Zika virus NS2B-NS3 protease (linked construct); experiment: Primary screen NINDS Rhodamine qHTS for Zika virus inhibitors (AID 1347160); note: nearly all actives have a fitted effect of over 55% in size
In short: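 In 10 mM Tris-HCl pH 8.0 containing 0.01% Tween 20, linked NS2B-NS3 protease (25 nM final) is exposed to test compounds for 15 min. Cleavage of 1.5 microM Rhodamine110 substrate is tracked by fluorescence over 15 min.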

| Structure (SMILES) | Potency [1] | Potency [2] | activity change, negative = inhibition [1] | activity change, negative = inhibition [2] |
| --- | --- | --- | --- | --- |
| N#C[C@@H]1CCCN1C(=O)CNC12CC3CC(CC(O)(C3)C1)C2 | inactive | inactive | – | – |
| C[C@@H]1C(=O)O[C@H]2[C@H](O)C34[C@H]5C[C@@H](C(C)(C)C)C36[C@@H](OC(=O)[C@@H]6O)O[C@@]4(C(=O)O5)[C@@]12O (stereo not given in full) | inactive | inactive | – | – |
| CN(C)C1CCN(C(=O)c2ccc(NC(=O)Nc3ccc(-c4nc(N5CCOCC5)nc(N5CCOCC5)n4)cc3)cc2)CC1 | inactive | inactive | – | – |
| Cc1cccc(S(=O)(=O)N2CCC[C@@H]2CCN2CCC(C)CC2)c1 | inactive | inactive | – | – |
| CC(=O)O[C@@H]1c2c(C)coc2C(=O)[C@@]23O[C@@H]2CC[C@H](C)[C@@]13C | inactive | inactive | – | – |
| CCN(CC)Cc1ccc(C(=O)N(CCc2ccccc2OC)[C@@H]2CCNC2)cc1 | inactive | inactive | – | – |
| CC1CCC2(OC1)OC1CC3C4CCC5C[C@@H](O[C@@H]6O[C@H](CO[C@@H]7OC[C@@H](O)[C@H](O)[C@H]7O)[C@H](O)[C@H](O)[C@H]6O)CC[C@]5(C)C4CC[C@]3(C)C1C2C (stereo not given in full) | inactive | inactive | – | – |
| CC(C)C[C@H](CC(=O)NO)C(=O)N[C@@H](Cc1ccc2ccccc2c1)C(=O)N[C@@H](C)C(=O)NCCN | inactive | inactive | – | – |
| C=C1C(O)CC2C(C(=O)O)=COC(O[C@@H]3O[C@H](COC(=O)/C=C/c4ccc(O)cc4)[C@@H](O)[C@H](O)[C@H]3O)C12 (stereo not given in full) | inactive | inactive | – | – |
| COC(=O)c1cc(OC)cc(OC)c1C(=O)c1c(OC)cc2c(c1O)C1CCCC(C)(O2)O1 (stereo not given) | inactive | inactive | – | – |
| O=C1CCC(=O)N(O)CCCCCNC(=O)CCC(=O)N(O)CCOCCNC(=O)CCC(=O)N(O)CCCCCN1 | inactive | inactive | – | – |
| Cc1ccc(Cc2c(C)nc3nc(SCC(=O)NCCN4CCNCC4)nn3c2C)cc1 | inactive | inactive | – | – |
| CCOc1cc(N2CCC(O)CC2)ccc1Nc1ncc2c(n1)N(C1CCCC1)CCC(=O)N2C | inactive | inactive | – | – |
| O=C(NCc1ccccn1)Nc1nnc(-c2ccco2)o1 | inactive | inactive | – | – |
| CC(=O)OC12COC1CC(O)C1(C)C(=O)C(O)C3=C(C)C(OC(=O)C(O)C(NC(=O)OC(C)(C)C)c4ccccc4)CC(O)(C(OC(=O)c4ccccc4)C21)C3(C)C (stereo not given) | inactive | inactive | – | – |
| O=C(O)[C@@H]1C[C@H]2C[C@@H](CCc3nn[nH]n3)CC[C@H]2CN1 | inactive | inactive | – | – |
| COc1c(C)c(OCC(O)C(C)(C)O)cc2c1COC2=O (stereo not given) | inactive | inactive | – | – |
| COc1cc2c(cc1O)[C@H](c1ccc(O[C@@H]3O[C@H](CO)[C@@H](O)[C@H](O)[C@H]3O)c(OC)c1)[C@@H](CO)[C@](O)(CO)C2 | inactive | inactive | – | – |
| COc1ccc(CCO[C@@H]2CCCC[C@H]2N2CC[C@@H](O)C2)cc1OC | inactive | inactive | – | – |
| CC1(C)C2CC=C(COC3OC(COC4OCC(O)(CO)C4O)C(O)C(O)C3O)C1C2 (stereo not given) | inactive | inactive | – | – |

| Structure (SMILES) | Potency [1] | Potency [2] | activity change, negative = inhibition [1] | activity change, negative = inhibition [2] |
| --- | --- | --- | --- | --- |
| NC1(C(=O)NC(CCO)c2ccc(Cl)cc2)CCN(c2ncnc3[nH]ccc23)CC1 (stereo not given) | inactive | inactive | – | – |
| CCOC(=O)CCN(C(=O)c1ccc2c(c1)nc(CNc1ccc(C(=N)N)cc1)n2C)c1ccccn1 | inactive | inactive | – | – |
| C=C1C(=O)O[C@@H]2/C=C(\C)C(=O)/C=C/[C@](C)(O)C[C@@H](OC(=O)C(C)C)[C@@H]12 | inactive | inactive | – | – |
| C[C@@H]1C(=O)O[C@H](C)[C@H]1CC(=O)[C@](C)(O)[C@H]1CC[C@@]2(O)C3=CC(=O)[C@@H]4C[C@@H](O)[C@@H](O)C[C@]4(C)C3CC[C@]12C (stereo not given in full) | inactive | inactive | – | – |
| Cc1cc(O)c(-c2ccc([C@@H](C)CN(C)C)cc2)c2c1[nH]c(=O)c1sccc12 | inactive | inactive | – | – |
| COc1ccc(C(O)C(C)OC2OC(CO)C(O)C(O)C2O)cc1 (stereo not given) | inactive | inactive | – | – |
| Cc1ccc(-c2ccc3c(ccc4sc5c(c43)NC[C@@H](C)NC5=O)n2)cn1 | inactive | inactive | – | – |
| NC1CCCCN(c2c(F)cc3c(=O)c(C(=O)O)cn(C4CC4)c3c2Cl)C1 (stereo not given) | inactive | inactive | – | – |
| OCCc1ccc(O[C@@H]2O[C@H](CO)[C@@H](O)[C@H](O)[C@H]2O)cc1 | inactive | inactive | – | – |
| C=CC(C)(C)C12C=C(OC)C(=O)N3C(C(C)C)C(=O)NC31N(OC)c1ccccc12 (stereo not given) | inactive | inactive | – | – |
| COc1cccc(C(=O)N2CCN(C(=O)COc3cccc(C)c3)CC2)c1OC | inactive | inactive | – | – |
| C=C1C(OC2OCC(O)C(O)C2O)CC2C(C)(C)C(O)CCC2(C)C1CC/C(C)=C\CO (stereo not given) | inactive | inactive | – | – |
| O=C(O)/C=C/c1cc2c(cc1O[C@@H]1O[C@H](CO)[C@@H](O)[C@H](O)[C@H]1O)OCO2 | inactive | inactive | – | – |
| C=C[C@@](C)(O)CC/C=C(\C)C(=O)O[C@@H]1[C@@H]2O[C@]2(C)[C@H]2[C@H](O[C@@H]3O[C@H](CO)[C@@H](O)[C@H](O)[C@H]3O)OC=C[C@@]12O | inactive | inactive | – | – |
| CC1(C)CC[C@]2(C(=O)O[C@@H]3O[C@H](CO)[C@@H](O)[C@H](O)[C@H]3O)CC[C@]3(C)C(=CCC4[C@@]5(C)C[C@@H](O)[C@H](O)C(C)(C)C5CC[C@]43C)C2[C@@H]1O (stereo not given in full) | inactive | inactive | – | – |
| CC(=O)OC1CC2(C)C3=CCC4(C)C5C(O)C(O)C(C(C)C)C5(C)CCC4(C)C3CCC2C(C)(C)C1OC1OC(CO)C(O)C(O)C1O (stereo not given) | inactive | inactive | – | – |
| CCCN1CCC(c2cccc(S(C)(=O)=O)c2)CC1 | inactive | inactive | – | – |
| C[C@@H]1O[C@@H](O[C@H]2[C@H](O)[C@@H](O[C@@H]3O[C@H](CO)[C@@H](O)[C@H](O[C@@H]4O[C@H](CO)[C@@H](O)[C@H](O)[C@H]4O)[C@H]3O)[C@H](O[C@H]3CC[C@@]4(C)C(=CC[C@@H]5C4CC[C@@]4(C)C5C[C@@H]5OC6(CC[C@@](C)(CO[C@@H]7O[C@H](CO)[C@@H](O)[C@H](O)[C@H]7O)O6)[C@@H](C)[C@@H]54)C3)O[C@@H]2CO)[C@H](O)[C@H](O)[C@H]1OC1OC(CO)C(O)C(O)C1O (stereo not given in full) | – | – | -17.5% [at 19.1 µM] (inactive) | -10.4% [at 10.7 µM] (inactive) |
| COc1ncc(Nc2ncc([C@@H](C)N3CCN(S(C)(=O)=O)CC3)cc2-c2nc(C)nc(N)n2)cc1F | 44.7 µM (active) | inactive | – | – |
| CC1=C(CO)C(=O)O[C@@H]([C@@H](C)[C@H]2CC[C@H]3[C@@H]4C[C@H]5O[C@]56[C@@H](O)C=CC(=O)[C@]6(C)[C@H]4CC[C@]23C)C1 | inactive | inactive | – | – |

| Structure (SMILES) | Potency [1] | Potency [2] | activity change, negative = inhibition [1] | activity change, negative = inhibition [2] |
| --- | --- | --- | --- | --- |
| C=C1CN(Cc2ccc(C(=O)Nc3ccccc3N)cc2)C(=O)c2ccccc21 | inactive | inactive | – | – |
| COC(=O)C12CCC(C)C(C)C1C1=CCC3C4(C)CCC(OC(C)=O)C(C)(C)C4CCC3(C)C1(C)CC2 (stereo not given) | inactive | inactive | – | – |
| COc1cc2ncnc(Nc3ccc(F)c(Cl)c3)c2cc1NC(=O)/C=C/CN1CCCCC1 | inactive | inactive | – | – |
| C[C@H]1[C@H](O)O[C@@H]2O[C@@]3(C)CC[C@H]4[C@H](C)CC[C@@H]1[C@@]24OO3 | inactive | inactive | – | – |
| CC(=O)OC1C(OC(=O)c2ccccc2)C2C(C)(C)CC(=O)CC2(C)C23CCC(C)(C2)C(O)CC13 (stereo not given) | inactive | inactive | – | – |
| CC(C)C(NC(=O)c1ccc2ccccc2n1)C(=O)NC(CC(=O)O)C(=O)COc1c(F)cccc1F (stereo not given) | inactive | inactive | – | – |
| C[C@@H]1COCCN1c1cc(C2(S(C)(=O)=O)CC2)nc(-c2cccc3[nH]ccc23)n1 | inactive | inactive | – | – |
| O=C(CO)[C@@H](O)[C@H](O[C@@H]1O[C@H](CO)[C@H](O)[C@H](O)[C@H]1O)[C@H](O)CO | inactive | inactive | – | – |
| COc1cc(Nc2nc3c(s2)CCCC3c2ccc(F)cc2)ccc1-n1cnc(C)c1 (stereo not given) | inactive | inactive | – | – |
| CC(C)NCC(C(=O)N1CCN(c2ncnc3c2C(C)CC3O)CC1)c1ccc(Cl)cc1 (stereo not given) | inactive | inactive | – | – |
| C[C@@H]1O[C@@H](O[C@H]2[C@H](OC(=O)[C@]34CCC(C)(C)C[C@H]3C3=CCC5[C@@]6(C)C[C@H](O)[C@H](O[C@@H]7O[C@H](CO)[C@@H](O)[C@H](O)[C@H]7O)[C@@](C)(CO)C6[C@H](O)C[C@@]5(C)[C@]3(C)CC4)OC[C@H](O)[C@@H]2O)[C@H](O)[C@H](O)[C@H]1O[C@@H]1OC[C@@H](O)[C@H](O[C@@H]2OC[C@](O)(CO)[C@H]2O)[C@H]1O (stereo not given in full) | – | – | -1.32% [at 19.1 µM] (inactive) | 21.5% [at 10.7 µM] (inactive) |
| COc1c2cc(c(O)c1OC)-c1cc(ccc1O)CCC(O)CCCC2 (stereo not given) | inactive | inactive | – | – |
| CC(=O)C=C=C1C(C)(C)CC(O[C@@H]2O[C@H](CO)[C@@H](O)[C@H](O)[C@H]2O)CC1(C)O (stereo not given in full) | inactive | inactive | – | – |
| CC1OC(OC2C(C)OC(OC3C(O)C(CO)OC(O[C@H]4CC[C@@]5(C)C(CC[C@]6(C)C5CC=C5C7[C@@H](C)[C@H](C)CC[C@]7(C(=O)O)CC[C@]56C(=O)O)C4(C)C)C3O)C(O)C2O)C(O)C(O)C1O (stereo not given in full) | inactive | inactive | – | – |
| CC(C)CC1NC(=O)C2CC3(O)c4ccccc4NC3N2C1=O (stereo not given) | inactive | inactive | – | – |
| O=C(NCc1ccc(F)cc1)C(=O)c1c[nH]c2ccccc12 | inactive | inactive | – | – |
| CNS(=O)(=O)c1ccccc1Nc1nc(Nc2ccc(N3CCN(C)CC3)cc2OC)ncc1Cl | inactive | inactive | – | – |
| C[C@H](NC(c1cccc(C[P+](=O)O)c1)[C@H](C)O)c1ccc(Cl)c(Cl)c1 (stereo not given in full) | inactive | inactive | – | – |
| COc1cc2c(cc1OC)N1C(=O)C[C@]34C=CCN5CC[C@@H]2[C@@H](CC3)[C@]514 | inactive | inactive | – | – |
| CC(C)O[C@@H]1O[C@H](CO)[C@@H](O)[C@H](O)[C@H]1O | inactive | inactive | – | – |
